{"source": "PubChem BioAssay (NCATS)"}
{"test": "qHTS drug screen for cell cycle checkpoint inhibitors in PARPi-resistant BRCA-mutant ovarian cancer cell lines. (AID 1963452)", "conditions": "PEO1/OlaR viability, CellTiter-Glo luminescence, 96 h; measured here: PEO1 parental Z-AUC; stronger effect = lower value", "outline": "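PEO1, PEO4 and PEO1/OlaR ovarian cancer cells, 600 per well, exposed 96 h at 37C to a dilution series. Viability read by CellTiter-Glo luminescence, normalized to DMSO and empty wells; activity summarized as Z-AUC.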"}
{"smiles": "Nc1ncnc2c1nc(Cl)n2[C@@H]1O[C@H](CO)[C@@H](O)[C@@H]1O", "Z-AUC": -0.225}
{"smiles": "COCCOc1nc(-c2ccc(Cl)c(Cl)c2)n(-c2ccc(NC(=O)CCl)cc2)n1", "Z-AUC": 0.0816}
{"smiles": "CCOC(CN1C(=O)[C@](CC(=O)Nc2ccc(C)cc2)(NC(=O)Nc2ccc(C)cc2)c2ccccc21)OCC", "Z-AUC": 1.06}
{"smiles": "CN(C)Cc1ccc(-c2nc3cccc4c3n2CCNC4=O)cc1", "Z-AUC": 0.483}
{"smiles": "Clc1ccc(C(c2ccc(Cl)cc2)n2cc[n+](CC(OCc3ccc(Cl)cc3Cl)c3ccc(Cl)cc3Cl)c2)cc1", "note": "(stereo not drawn)", "Z-AUC": -0.468}
{"smiles": "O=c1c(-c2ccc(O)cc2)coc2cc(O)ccc12", "Z-AUC": 1.51}
{"smiles": "CCNc1cc(NC2CCC(O)CC2)nc(Nc2ccc3c(ccn3Cc3ccccc3)c2)n1", "note": "(stereo not drawn)", "Z-AUC": 0.235}
{"smiles": "Oc1ccc(C2CCN(c3ccnc4ccccc34)CC2)cc1O", "Z-AUC": -0.32}
{"smiles": "COc1cc2ncnc(-n3nc(-c4ccccn4)nc3N)c2cc1OC", "Z-AUC": 0.627}
{"smiles": "c1ccc2c(Cc3c[nH]c4ccccc34)c[nH]c2c1", "Z-AUC": 0.126}
{"smiles": "NS(=O)(=O)c1cccc2c1C(=O)c1cccc(O)c1C2=O", "Z-AUC": -1.19}
{"smiles": "O=C(CCN1CCN(C(=O)OCc2cc(Cl)cc(Cl)c2)CC1)c1ccc2[nH]c(=O)oc2c1", "Z-AUC": 0.576}
{"smiles": "C[C@]12CCC3c4ccc(O)cc4CCC3C1CCC2=O", "note": "(stereo partly drawn)", "Z-AUC": 0.945}
{"smiles": "Cc1ccc(C(=O)Nc2cccc(C(F)(F)F)c2)cc1Nc1nc(-c2cccnc2)nc2c1cnn2C", "Z-AUC": 0.182}
{"smiles": "Oc1ccc(C2=Cc3ccc(O)cc3OC2)cc1", "Z-AUC": -0.782}
{"smiles": "N#CC1(c2ccc(NC(=O)c3cccnc3NCc3ccncc3)cc2)CCCC1", "Z-AUC": 1.37}
{"smiles": "CCS(=O)(=O)N1CC(CC#N)(n2cc(-c3ncnc4[nH]ccc34)cn2)C1", "Z-AUC": 0.902}
{"smiles": "CCOC(=O)C1=C(N)Oc2ccc(Br)cc2C1C(C#N)C(=O)OCC", "note": "(stereo not drawn)", "Z-AUC": 1.22}
{"smiles": "COc1ncc(-c2ccc3nccc(-c4ccnnc4)c3c2)cc1NS(=O)(=O)c1ccc(F)cc1F", "Z-AUC": -2.06}
{"smiles": "COc1cc(N2CCC(N3CCN(C)CC3)CC2)ccc1Nc1ncnc(Nc2ccccc2S(=O)(=O)C(C)C)n1", "Z-AUC": 0.069}
{"smiles": "O=C(Nc1ccccc1Br)N[C@@H]1CCN(c2ccc(C(F)(F)F)cn2)C1", "Z-AUC": 0.714}
{"smiles": "CN1CCN(CCOc2cc(OC3CCOCC3)c3c(Nc4c(Cl)ccc5c4OCO5)ncnc3c2)CC1", "Z-AUC": 0.934}
{"smiles": "O=C(N[C@@H](c1ccccc1)[C@@H]1CCCCN1)c1cccc(C(F)(F)F)c1Cl", "Z-AUC": 0.513}
{"smiles": "CNC1CCC(N(Cc2cccc(-c3ccncc3)c2)C(=O)c2sc3c(F)ccc(F)c3c2Cl)CC1", "note": "(stereo not drawn)", "Z-AUC": -0.582}
{"smiles": "Cc1ccc(C(C)(O)c2nc3ccccc3s2)c(C)c1", "note": "(stereo not drawn)", "Z-AUC": 0.537}
{"smiles": "NC(=O)c1ccc2nc(-c3ccc(Oc4ccc(Cl)cc4)cc3)[nH]c2c1", "Z-AUC": -1.26}
{"smiles": "COc1cc(NC(=O)c2ccc(-c3ccc(Cl)cc3)o2)cc(OC)c1", "Z-AUC": -0.389}
{"smiles": "c1cc(-c2sc(-c3ccncc3)c(-c3ccncc3)c2-c2ccncc2)ccn1", "Z-AUC": 1.54}
{"smiles": "Cc1ccc(/C=N/NC(=O)c2ccccc2Oc2ccccc2)o1", "Z-AUC": 0.523}
{"smiles": "CC(C)(C(=O)NCC(F)(F)C(F)(F)F)C(=O)N[C@@H]1C(=O)Nc2ccccc2-c2ccccc21", "Z-AUC": 0.706}
{"smiles": "COc1ccc2c(Oc3ccc(NC(=O)c4c(C)n(CC(C)(C)O)n(-c5ccccc5)c4=O)nc3)ccnc2c1", "Z-AUC": 0.436}
{"smiles": "Cc1c(NC(=O)c2ccc(C(C)(C)C)cc2)cccc1-c1cn(C)c(=O)c(Nc2ccc(C(=O)N3CCOCC3)cc2)n1", "Z-AUC": 0.745}
{"smiles": "Cc1nc(N)sc1-c1ccnc(Nc2ccc(N3CCOCC3)cc2)n1", "Z-AUC": -0.029}
{"smiles": "CC[C@@]1(O)C[C@H](O[C@H]2C[C@H](N(C)C)[C@H](O[C@H]3C[C@H](O)[C@H](O[C@H]4CCC(=O)[C@H](C)O4)[C@H](C)O3)[C@H](C)O2)c2c(cc3c(c2O)C(=O)c2c(O)cccc2C3=O)[C@@H]1C(=O)OC", "Z-AUC": -0.555}
{"smiles": "COc1ccc(-c2coc3cc(O)cc(O)c3c2=O)cc1", "Z-AUC": 0.911}
{"smiles": "N#Cc1ccc(NC(=O)Nc2ccccc2Br)c2n[nH]nc12", "Z-AUC": 0.952}
{"smiles": "COc1cccc([C@@H](C)NCCCc2ccccc2Cl)c1", "Z-AUC": 1.12}
{"smiles": "Cc1ccc(F)c(NC(=O)Nc2ccc(-c3cccc4[nH]nc(N)c34)cc2)c1", "Z-AUC": 1.09}
